# Source: paper PMC10812921, “Transcriptional Coactivator BOB1 (OBF1, OCA-B) Modulates the Specificity of DNA Recognition by the POU-Domain Factors OCT1 and OCT2 in a Monomeric Configuration”
# Key:
# [1] = biological target: POU1 (OCT1 POU domain) (human, UniProt P14859 260-458); assay: EMSA-SELEX-seq; no BOB1; 20 mM Tris-HCl pH 7.6, 140 mM NaCl, 10% glycerol, 0.5 mM EDTA, 0.05% Triton X-100, 0.1 mg/mL BSA, 0.1 mg/mL poly(dI-dC), 5 mM DTT, room temperature, 20 min; high values mean tight binding; details: protein: recombinant; dsDNA, one strand shown
# Chain of POU1 (OCT1 POU domain) (P14859 260-458): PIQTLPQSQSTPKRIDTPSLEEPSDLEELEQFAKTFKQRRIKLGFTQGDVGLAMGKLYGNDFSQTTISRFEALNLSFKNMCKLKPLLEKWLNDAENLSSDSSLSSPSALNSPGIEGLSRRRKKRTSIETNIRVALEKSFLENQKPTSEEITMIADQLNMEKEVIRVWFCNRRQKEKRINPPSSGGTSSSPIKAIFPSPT
# Outline: (§1)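 Tagged POU-domain proteins were expressed in E. coli BL21, purified under denaturing conditions and renatured. Then 30 ng was mixed with 300 ng of a PCR-amplified double-stranded random 35-nt library, with or without 28 ng coactivator protein, in 20 μL Tris–HCl pH 7.6 binding buffer for 20 min at RT. Complex bands were cut from native 6% PAGE, eluted and PCR-amplified over four rounds, then Illumina-sequenced. Binding preference is the percentage of sequenced 8-mers matching a motif pattern.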
# [2] = biological target: T1, POU2 (OCT2 POU domain) (human, UniProt P09086 175-386); assay: as above; details: protein: recombinant; dsDNA, one strand shown
# T1 sequence: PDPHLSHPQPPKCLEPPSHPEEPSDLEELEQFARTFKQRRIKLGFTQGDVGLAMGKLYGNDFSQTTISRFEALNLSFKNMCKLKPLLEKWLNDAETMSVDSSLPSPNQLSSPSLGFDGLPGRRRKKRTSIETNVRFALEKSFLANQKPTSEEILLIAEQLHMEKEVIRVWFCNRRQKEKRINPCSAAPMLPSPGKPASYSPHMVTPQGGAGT
# Outline: as §1
# [3] = biological target: POU1 (OCT1 POU domain);BOB1 (OBF1, OCA-B) (human;human, UniProt P14859;Q16633 260-458;1-256, |); assay: EMSA-SELEX-seq; with BOB1 (ternary complex band); 20 mM Tris-HCl pH 7.6, 140 mM NaCl, 10% glycerol, 0.5 mM EDTA, 0.05% Triton X-100, 0.1 mg/mL BSA, 0.1 mg/mL poly(dI-dC), 5 mM DTT, room temperature, 20 min; high values mean tight binding; details: protein: recombinant;recombinant; copies: 1;1; dsDNA, one strand shown
# Outline: as §1
# [4] = biological target: T2, POU2 (OCT2 POU domain);BOB1 (OBF1, OCA-B) (human;human, UniProt P09086;Q16633 175-386;1-256, |); assay: as above; details: protein: recombinant;recombinant; copies: 1;1; dsDNA, one strand shown
# T2 sequence 1: T1 sequence
# T2 sequence 2: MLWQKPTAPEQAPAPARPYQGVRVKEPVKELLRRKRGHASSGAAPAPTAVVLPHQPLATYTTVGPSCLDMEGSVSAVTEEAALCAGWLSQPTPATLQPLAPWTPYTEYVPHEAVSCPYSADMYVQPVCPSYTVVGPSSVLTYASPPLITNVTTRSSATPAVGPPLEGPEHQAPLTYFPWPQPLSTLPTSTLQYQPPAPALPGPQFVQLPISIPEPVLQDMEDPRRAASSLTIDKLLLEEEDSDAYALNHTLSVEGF
# Outline: as §1
Sequence,binding signal [1],binding signal [2],binding signal [3],binding signal [4]
AAAGGAAG,0.0561 % of ANNNNAAN 8-mers,0.061 % of ANNNNAAN 8-mers,0.0675 % of ANNNNAAN 8-mers,0.0702 % of ANNNNAAN 8-mers
ACGGTAAG,0.0351 % of ANNNNAAN 8-mers,0.0311 % of ANNNNAAN 8-mers,0.0359 % of ANNNNAAN 8-mers,0.0413 % of ANNNNAAN 8-mers
AGGGTAAA,0.0706 % of ANNNNAAN 8-mers,0.0857 % of ANNNNAAN 8-mers,0.0679 % of ANNNNAAN 8-mers,0.0966 % of ANNNNAAN 8-mers
AGATTAAC,0.0885 % of ANNNNAAN 8-mers,0.0863 % of ANNNNAAN 8-mers,0.0414 % of ANNNNAAN 8-mers,0.0495 % of ANNNNAAN 8-mers
AAAACAAT,0.0736 % of ANNNNAAN 8-mers,0.0604 % of ANNNNAAN 8-mers,0.0913 % of ANNNNAAN 8-mers,0.0735 % of ANNNNAAN 8-mers
AGACTAAG,0.0278 % of ANNNNAAN 8-mers,0.0328 % of ANNNNAAN 8-mers,0.03 % of ANNNNAAN 8-mers,0.0314 % of ANNNNAAN 8-mers
AGTGAAAG,0.0469 % of ANNNNAAN 8-mers,0.0409 % of ANNNNAAN 8-mers,0.0624 % of ANNNNAAN 8-mers,0.0504 % of ANNNNAAN 8-mers
AGTGAAAA,0.0698 % of ANNNNAAN 8-mers,0.0685 % of ANNNNAAN 8-mers,0.0956 % of ANNNNAAN 8-mers,0.0685 % of ANNNNAAN 8-mers
AGTCAAAC,0.0763 % of ANNNNAAN 8-mers,0.042 % of ANNNNAAN 8-mers,0.122 % of ANNNNAAN 8-mers,0.0545 % of ANNNNAAN 8-mers
AAGTGAAC,0.0233 % of ANNNNAAN 8-mers,0.0305 % of ANNNNAAN 8-mers,0.0254 % of ANNNNAAN 8-mers,0.0388 % of ANNNNAAN 8-mers
AAGATAAA,0.0622 % of ANNNNAAN 8-mers,0.0662 % of ANNNNAAN 8-mers,0.0585 % of ANNNNAAN 8-mers,0.0405 % of ANNNNAAN 8-mers
AACAGAAT,0.0645 % of ANNNNAAN 8-mers,0.0679 % of ANNNNAAN 8-mers,0.0507 % of ANNNNAAN 8-mers,0.0594 % of ANNNNAAN 8-mers
ACGTAAAT,0.217 % of ANNNNAAN 8-mers,0.172 % of ANNNNAAN 8-mers,0.232 % of ANNNNAAN 8-mers,0.147 % of ANNNNAAN 8-mers
ACGGTAAT,0.0984 % of ANNNNAAN 8-mers,0.143 % of ANNNNAAN 8-mers,0.0741 % of ANNNNAAN 8-mers,0.109 % of ANNNNAAN 8-mers
ATGGCAAG,0.0355 % of ANNNNAAN 8-mers,0.0414 % of ANNNNAAN 8-mers,0.0351 % of ANNNNAAN 8-mers,0.0371 % of ANNNNAAN 8-mers
AAGATAAT,0.138 % of ANNNNAAN 8-mers,0.203 % of ANNNNAAN 8-mers,0.0819 % of ANNNNAAN 8-mers,0.129 % of ANNNNAAN 8-mers

Sequence,binding signal [1],binding signal [2],binding signal [3],binding signal [4]
ACACGAAT,0.0347 % of ANNNNAAN 8-mers,0.0575 % of ANNNNAAN 8-mers,0.0379 % of ANNNNAAN 8-mers,0.0438 % of ANNNNAAN 8-mers
ATGCTAAA,0.273 % of ANNNNAAN 8-mers,0.293 % of ANNNNAAN 8-mers,0.0691 % of ANNNNAAN 8-mers,0.0817 % of ANNNNAAN 8-mers
ATCTAAAC,0.0229 % of ANNNNAAN 8-mers,0.0374 % of ANNNNAAN 8-mers,0.0379 % of ANNNNAAN 8-mers,0.0495 % of ANNNNAAN 8-mers
AGGCCAAA,0.029 % of ANNNNAAN 8-mers,0.027 % of ANNNNAAN 8-mers,0.0242 % of ANNNNAAN 8-mers,0.0281 % of ANNNNAAN 8-mers
ATCACAAT,0.045 % of ANNNNAAN 8-mers,0.0518 % of ANNNNAAN 8-mers,0.039 % of ANNNNAAN 8-mers,0.0487 % of ANNNNAAN 8-mers
ATAGCAAA,0.0744 % of ANNNNAAN 8-mers,0.0552 % of ANNNNAAN 8-mers,0.078 % of ANNNNAAN 8-mers,0.0454 % of ANNNNAAN 8-mers
AGGTCAAG,0.0297 % of ANNNNAAN 8-mers,0.042 % of ANNNNAAN 8-mers,0.0277 % of ANNNNAAN 8-mers,0.0289 % of ANNNNAAN 8-mers
ATTGCAAT,0.0561 % of ANNNNAAN 8-mers,0.061 % of ANNNNAAN 8-mers,0.0523 % of ANNNNAAN 8-mers,0.0479 % of ANNNNAAN 8-mers
ATATGAAA,0.159 % of ANNNNAAN 8-mers,0.164 % of ANNNNAAN 8-mers,0.226 % of ANNNNAAN 8-mers,0.239 % of ANNNNAAN 8-mers
ACCGGAAT,0.0412 % of ANNNNAAN 8-mers,0.0489 % of ANNNNAAN 8-mers,0.0398 % of ANNNNAAN 8-mers,0.0454 % of ANNNNAAN 8-mers
AGCCAAAA,0.0355 % of ANNNNAAN 8-mers,0.038 % of ANNNNAAN 8-mers,0.0499 % of ANNNNAAN 8-mers,0.0305 % of ANNNNAAN 8-mers
AATCGAAG,0.0408 % of ANNNNAAN 8-mers,0.0547 % of ANNNNAAN 8-mers,0.0531 % of ANNNNAAN 8-mers,0.0495 % of ANNNNAAN 8-mers
ATCCTAAT,0.0614 % of ANNNNAAN 8-mers,0.0944 % of ANNNNAAN 8-mers,0.0499 % of ANNNNAAN 8-mers,0.0693 % of ANNNNAAN 8-mers
AGGCTAAC,0.013 % of ANNNNAAN 8-mers,0.023 % of ANNNNAAN 8-mers,0.0191 % of ANNNNAAN 8-mers,0.0223 % of ANNNNAAN 8-mers
AACCCAAT,0.0206 % of ANNNNAAN 8-mers,0.019 % of ANNNNAAN 8-mers,0.0273 % of ANNNNAAN 8-mers,0.0223 % of ANNNNAAN 8-mers
ACGGGAAT,0.0641 % of ANNNNAAN 8-mers,0.0725 % of ANNNNAAN 8-mers,0.0574 % of ANNNNAAN 8-mers,0.0759 % of ANNNNAAN 8-mers
